KinaseGlo FLuc: blocks Kinase-Glo luciferase, a counter-screen artifact; Kinase-Glo luciferase, ATP luminescence, 8 min; Potency, µM (doses to about 38.3 µM), for inactives: at the top dose activity change, negative = inhibition, usual class: inhibitors; Q27757; 200,000 tested, 0.28% active; AID 1379; active means well fitted inhibition curve with a large enough effect; inconclusive means small, poorly fitted or top-dose-only effect; further: potency means the concentration at half of the fitted maximal effect; nearly all actives have a fitted effect of over 60% in size
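Recombinant Kinase-Glo luciferase, 10 uM ATP (linear range), luciferin; imidazole pH 7.2 / KCl / MgCl2 / Tween / BSA buffer; 8 min RT; luminescence.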
ALDH1A1 block: inhibitors of human aldehyde dehydrogenase 1A1; Purified ALDH1A1, NADH fluorescence, propionaldehyde substrate; P00352; Potency, µM (titrated, usually from 75.3 µM), inactives show at the highest dose activity, negative = inhibition, actives largely listed as inhibitors; 220,000 tested, 7.3% active; AID 1030;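 further: potency means the concentration at half of the fitted maximal effect; plate controls were no enzyme wells and a reference inhibitor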
Target sequence (P00352 whole entry, looked up): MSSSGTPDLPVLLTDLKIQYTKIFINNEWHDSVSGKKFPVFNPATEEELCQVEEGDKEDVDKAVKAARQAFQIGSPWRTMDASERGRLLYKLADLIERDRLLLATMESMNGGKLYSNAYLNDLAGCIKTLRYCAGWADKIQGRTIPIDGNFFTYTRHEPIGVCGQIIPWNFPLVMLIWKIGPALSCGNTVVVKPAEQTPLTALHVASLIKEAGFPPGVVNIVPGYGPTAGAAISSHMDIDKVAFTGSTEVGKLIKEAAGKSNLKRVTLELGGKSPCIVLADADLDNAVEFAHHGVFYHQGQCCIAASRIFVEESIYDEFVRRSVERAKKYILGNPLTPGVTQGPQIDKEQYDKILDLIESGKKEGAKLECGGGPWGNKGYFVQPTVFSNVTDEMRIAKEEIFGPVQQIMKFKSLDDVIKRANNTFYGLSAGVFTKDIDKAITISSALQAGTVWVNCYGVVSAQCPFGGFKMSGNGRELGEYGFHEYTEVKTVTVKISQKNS
HPGD block: inhibitors of human 15-hydroxyprostaglandin dehydrogenase (HPGD). P15428. purified HPGD, NADH fluorescence kinetic, PGE2 substrate. Potency, µM, for inactives: at the highest dose activity change, negative = inhibition, usual class: inhibitors. 150,000 tested, 4.3% active; further: potency means the concentration at half of the fitted maximal effect
Target sequence (P15428 whole entry, looked up): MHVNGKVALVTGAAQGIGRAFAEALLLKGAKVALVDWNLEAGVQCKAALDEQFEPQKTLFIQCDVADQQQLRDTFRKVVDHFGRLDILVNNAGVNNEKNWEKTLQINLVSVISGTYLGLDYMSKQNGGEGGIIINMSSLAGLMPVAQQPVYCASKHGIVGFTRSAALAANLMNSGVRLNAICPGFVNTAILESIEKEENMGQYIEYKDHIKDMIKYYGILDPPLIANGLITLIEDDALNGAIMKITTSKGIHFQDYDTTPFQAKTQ
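NADH formation kinetics: reaction with 30 uM PGE2 and 1 mM NAD+ (final), 20 nM enzyme, Tris-HCl pH 8 with Tween 20, after 15 min compound preincubation at room temperature. Fluorescence change, last versus first of five reads.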
Lamin A splicing: changes lamin A minigene splicing in HeLa cells. HeLa LMNA splicing GFP/RFP minigene ratio, 48 h. Potency, µM (top dose mostly 46.1 µM), inactives show at the top dose ratio change, negative = inhibition, actives largely listed as inhibitors. 200,000 tested, 0.01% active. AID 1487; active means well fitted inhibition curve with a large enough effect in the signal ratio, with a control signal flat, not every such curve was filed as active; inconclusive means small, poorly fitted or top-dose-only effect, or effect the other way, or a change in a side signal; the % refers to the signal ratio; further: potency means the concentration at half of the fitted maximal effect
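S3 HeLa stable clones carrying a lamin A-EGFP splicing minigene plus DsRed2 were seeded at 600 cells/well in Opti-MEM with 2% FBS, pin-dosed and incubated 48 h at 37°C. Acumen cytometry (488 nm) gave the GFP/RFP total-intensity ratio.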
PNC inhibitor: perinucleolar compartment assembly inhibition | PC3M PTB-GFP, PNC prevalence imaging, 16 h; hits give low values | activity change (PNC), negative = inhibition, % at 10 µM | 140,000 tested, 3.1% active;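 active means readout at or below -70, meaning at least 70% loss of cells showing the perinucleolar compartment, a nuclear body marking cancer cells; inconclusive means readout between -30 and a set limit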;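 further: plate controls were DMSO wells for no effect and camptothecin positive control wells for full effect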
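Compounds are pinned in duplicate onto adhered PC3M cells stably expressing GFP-tagged PTB and incubated 16 h at 37 C. Cells are then fixed, nuclei stained with Hoechst, and PNC-positive cells counted.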
* = called active by the depositor; ? = inconclusive; . = no result shown; [ ] = dose if it differs, or a comment. An excerpt weighted towards active compounds, which were near 10% of everything screened. Unless noted, the call rests on the fitted dose curve; in most records, active means well fitted inhibition curve with a large enough effect (not every such curve was filed as active); inconclusive means small, poorly fitted or top-dose-only effect, or another doubt; inactive means no such curve, though single readings can be large or run the other way. Unless noted, on the % scale 0 is the no-effect control and ±100 the full control effect.

SMILES | KinaseGlo FLuc | ALDH1A1 block | HPGD block | Lamin A splicing | PNC inhibitor
COc1ccc(Nc2ncnc3ccccc23)cc1 | -5.5% | 14.2% | -4.1% | -3.0% | ?
O=C(Nc1ccccc1)N1CCCN(Cc2ccccc2F)C1 | -4.0% | 2.3% | 25.1µM* | 4.0%[0.0737 µM] | -16.6
CCc1ccc2nc(N(Cc3cccnc3)C(C)=O)sc2c1 | . | . | . | 27.1%[46 µM] | .
N#Cc1c(N)c(C(=O)c2ccccc2)n2c1CCCC2 | -3.4% | -19.6% | -9.7% | -13.9% | 11.0
COc1cc(NC(=O)CSc2nc3nc(C)c(Cc4ccc(C)cc4)c(C)n3n2)cc(OC)c1 | . | . | . | 11.1%[46 µM] | .
O=C1CNC(=O)/C1=C/c1ccc(O)cc1 | -22.8% | 31.6µM* | ? | 4.4% | 121.3
O=C1/C(=N\O)Cc2ccccc21 | -3.0% | ? | -12.4% | 10.7% | 38.9
Cc1nnc(SCC(=O)NCc2cccs2)n1-c1ccccc1 | 0.9% | -4.1% | 1.9% | 6.9% | -21.0
O=C(NCCN1CCOCC1)c1ccc(F)cc1 | -1.3% | 1.3% | -8.7% | -4.7% | 14.7
COc1cccc(-c2ccc3ncnc(N4CCOCC4)c3c2)c1 | . | 47.3% | . | ? | .
CN[C@@H]1[C@H](O[C@@H]2O[C@H](C)[C@@](O)(CO)[C@H]2O[C@H]2[C@H](O)[C@H](O)[C@H](N=C(N)N)[C@@H](O)[C@@H]2N=C(N)N)O[C@@H](CO)[C@H](O)[C@H]1O | 0.9%[39.9 µM] | 10µM* | -0.2% | . | .
COc1ccc(-c2nnc(SCC3CCCO3)n2C)cc1 (centres undefined) | 3.2% | ? | . | . | .
CCOc1ccc(C(=O)NCCC2=CCCCC2)cc1OCC | 2.4% | 25.1µM* | . | -5.0%[46 µM] | .
CC(NCc1ccc(-c2ccccc2)cc1)C(O)c1ccccc1 (centres undefined) | -1.0% | ? | -5.3% | ? | -118.2*
CC1=C(C#N)C(c2cn(-c3ccccc3)nc2-c2cccs2)C(C#N)=C(C)N1 | -2.6% | -14.2% | -5.6% | ? | -95.2*
CN(C)CCC(=O)c1ccc(Cl)cc1 | 0.4% | 0.112µM* | 15.8µM* | 1.7% | ?
Nc1cc(N2CCCCC2)c([N+](=O)[O-])cc1Cl | 0.7% | 3.55µM* | -23.1% | -1.0% | 63.0
O=C(NCCc1c[nH]c2ccccc12)C(F)(F)F | -0.9% | -12.2% | -24.4% | 35.2% | 6.5
C/C(=N\Nc1nc2c(s1)CCCC2)c1ccccc1 | -5.3% | 25.1µM* | -30.1% | -20.3% | 11.0
CC(=O)Oc1ccc2c(C)cc(=O)[nH]c2c1 | 12.8% | 9.0% | -3.7% | 8.0% | -113.7*
COCCSc1ccccc1C(=O)NCc1ccco1 | 1.8% | 14.1µM* | 8.91µM* | -1.5% | 30.2
Cc1nc(NS(=O)(=O)c2ccc(Br)cc2)c2c3c(sc2n1)CCC3 | 6.9% | 12.6µM* | -9.3% | 4.6% | -2.0
COC(=O)c1ccc(NC(=O)c2cc3cc(C)ccc3n2C)cc1 | . | . | . | -12.5%[46 µM] | .
CN(Cc1cc(Br)cc(Br)c1O)Cc1c(O)ccc2ccccc12 | -7.4%[7.66 µM] | -3.2%[13.5 µM] | -10.2% | . | .
CCOC(=O)N1CCN(C(=O)CCC(=O)N2CCOc3ccc(C)cc32)CC1 | . | 25.1µM* | . | 5.5% | -1.7
SMILES | KinaseGlo FLuc | ALDH1A1 block | HPGD block | Lamin A splicing | PNC inhibitor
c1cncc(-c2nnc(-c3cccnc3)nn2)c1 | -10.1% | 11.2µM* | 8.91µM* | ? | ?
CC(=O)NC1=NN(C(C)=O)C(c2ccccc2)S1 (centres undefined) | 0.9% | -14.2% | . | 15.4%[46 µM] | .
O=C(NCCN1CCOCC1)c1ccc(=O)oc1 | 0.4% | -4.6% | -23.7% | 7.2% | -126.9*
O=C(O)C12C[C@H]3C[C@@H](C1)CC(n1ncc(N4CCN(c5ccccc5)CC4)c(Cl)c1=O)(C3)C2 | -2.9% | 1.26µM* | -15.6% | -14.0% | 5.1
CC(=O)Nc1ccc(SCC(=O)Nc2cc(C)on2)cc1 | 2.3% | 22.4µM* | . | ? | .
CC(=O)c1c(COC(=O)c2ccccc2)nc2ccccc2[n+]1[O-] | -2.0% | ? | 14.1µM* | -4.9% | 17.5
CCc1cc(-c2n[nH]c(=S)n2C(C)c2ccccc2)cs1 (centres undefined) | -0.1% | 0.562µM* | 15.8µM* | ? | 38.0
CC1CCN(C(=O)COc2ccccc2F)CC1 | -2.1% | -5.9% | 25.1µM* | 2.4% | 28.9
CCN1CCN(C(=O)N2CCOCC2)CC1 | -1.1% | 6.4% | . | ? | .
Cc1nnn(C23CC4CC(CC(C(=O)NN)(C4)C2)C3)n1 | -2.1% | 1.41µM* | 2.3% | -5.3% | -113.8*
CSc1ccccc1-n1nnnc1SCc1ccccc1 | -0.3% | 7.08µM* | -30.1% | ? | ?
COCCSc1ccccc1C(=O)NCCc1ccccc1 | -2.1% | ? | . | . | .
CCOC(=O)c1c(NC(=O)c2cc(CC(C)C)on2)sc(C(C)=O)c1C | 2.5% | ? | ? | -8.8% | ?
CCOc1ccc(-c2ccc(SCC(=O)N3CCN(c4ccccc4)CC3)nn2)cc1 | 1.6% | 17.8µM* | -3.7% | -1.5% | 49.9
O[C@@H](CNC[C@H](O)c1ccccc1)c1ccccc1 | 2.0% | 5.6% | -11.8% | 0.8% | -100.0*
COc1ccccc1CNc1ncncc1-c1ccccc1C(F)(F)F | . | 18.4% | . | 0.3% | .
CC(C)(C)Nc1nc(OCC#N)nc(N2CCCCC2)n1 | 4.2% | 17.8µM* | . | . | .
CC1=C(C(=O)Nc2ccccc2C)C(c2cccnc2)n2nc(SCc3ccccc3)nc2N1 (centres undefined) | . | . | . | 9.1%[46 µM] | .
COC(=O)C/C=C\[C@@H](C)[C@@H](/C=N\O[C@@H](C)c1cn([C@H]2COC[C@H]2O)nn1)NS(=O)(=O)c1ccc(C)cc1 | . | -1.0%[13.5 µM] | . | . | .
O=C(CN1CCCC1)N1CCCc2c1c(=O)oc1ccc(OCc3ccccc3)cc21 | -3.5% | ? | ? | ? | 35.3
CCOC(=O)c1[nH]ncc1CN1CCCC(C(=O)c2cccc3ccccc23)C1 (centres undefined) | -0.7% | 10.9% | . | ? | .
CC(=O)Nc1cccc(NS(=O)(=O)Cc2ccc(Cl)cc2)c1 | -1.7% | 28.2µM* | -12.5% | 8.0% | 43.2
S=C1NC2=C(CCC/C2=C\c2ccccc2)C(c2ccccc2)N1 (centres undefined) | 1.1% | 0.631µM* | 22.4µM* | ? | -1.8
CCOC(=O)C1CCN(C(=O)COc2ccc(Br)cc2)CC1 | 4.0% | 3.7% | -0.1% | -2.0% | -96.9*
O=C(O)[C@H](C1NCCS1)N1Cc2ccccc2C1 (some centres undefined) | 0.2%[7.66 µM] | 2.8%[13.5 µM] | -1.9% | . | .
CCOC(=O)c1c(NC(=O)CN2CCOCC2)sc2c1CCCC2=O | 0.6% | ? | -13.1% | -2.0% | -12.5

Compound activity deposited in PubChem by National Center for Advancing Translational Sciences (NCATS).
